The full list was thinned out, with hits kept by preference.
Dicer inh: human Dicer pre-microRNA cleavage inhibition; AID 1347074; 47,000 tested, 6% active; cat-ELCCA pre-miR-21 Dicer processing, chemiluminescence; active compounds read high; z-score at 25 µM; Q9UPY3; in the data active means z-score above about 3, passing the limit was not always enough;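 further: plate controls were vehicle for no effect and no enzyme for full effect; higher signal means more uncleaved substrate so more Dicer inhibition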
Target sequence (Q9UPY3 whole entry, looked up): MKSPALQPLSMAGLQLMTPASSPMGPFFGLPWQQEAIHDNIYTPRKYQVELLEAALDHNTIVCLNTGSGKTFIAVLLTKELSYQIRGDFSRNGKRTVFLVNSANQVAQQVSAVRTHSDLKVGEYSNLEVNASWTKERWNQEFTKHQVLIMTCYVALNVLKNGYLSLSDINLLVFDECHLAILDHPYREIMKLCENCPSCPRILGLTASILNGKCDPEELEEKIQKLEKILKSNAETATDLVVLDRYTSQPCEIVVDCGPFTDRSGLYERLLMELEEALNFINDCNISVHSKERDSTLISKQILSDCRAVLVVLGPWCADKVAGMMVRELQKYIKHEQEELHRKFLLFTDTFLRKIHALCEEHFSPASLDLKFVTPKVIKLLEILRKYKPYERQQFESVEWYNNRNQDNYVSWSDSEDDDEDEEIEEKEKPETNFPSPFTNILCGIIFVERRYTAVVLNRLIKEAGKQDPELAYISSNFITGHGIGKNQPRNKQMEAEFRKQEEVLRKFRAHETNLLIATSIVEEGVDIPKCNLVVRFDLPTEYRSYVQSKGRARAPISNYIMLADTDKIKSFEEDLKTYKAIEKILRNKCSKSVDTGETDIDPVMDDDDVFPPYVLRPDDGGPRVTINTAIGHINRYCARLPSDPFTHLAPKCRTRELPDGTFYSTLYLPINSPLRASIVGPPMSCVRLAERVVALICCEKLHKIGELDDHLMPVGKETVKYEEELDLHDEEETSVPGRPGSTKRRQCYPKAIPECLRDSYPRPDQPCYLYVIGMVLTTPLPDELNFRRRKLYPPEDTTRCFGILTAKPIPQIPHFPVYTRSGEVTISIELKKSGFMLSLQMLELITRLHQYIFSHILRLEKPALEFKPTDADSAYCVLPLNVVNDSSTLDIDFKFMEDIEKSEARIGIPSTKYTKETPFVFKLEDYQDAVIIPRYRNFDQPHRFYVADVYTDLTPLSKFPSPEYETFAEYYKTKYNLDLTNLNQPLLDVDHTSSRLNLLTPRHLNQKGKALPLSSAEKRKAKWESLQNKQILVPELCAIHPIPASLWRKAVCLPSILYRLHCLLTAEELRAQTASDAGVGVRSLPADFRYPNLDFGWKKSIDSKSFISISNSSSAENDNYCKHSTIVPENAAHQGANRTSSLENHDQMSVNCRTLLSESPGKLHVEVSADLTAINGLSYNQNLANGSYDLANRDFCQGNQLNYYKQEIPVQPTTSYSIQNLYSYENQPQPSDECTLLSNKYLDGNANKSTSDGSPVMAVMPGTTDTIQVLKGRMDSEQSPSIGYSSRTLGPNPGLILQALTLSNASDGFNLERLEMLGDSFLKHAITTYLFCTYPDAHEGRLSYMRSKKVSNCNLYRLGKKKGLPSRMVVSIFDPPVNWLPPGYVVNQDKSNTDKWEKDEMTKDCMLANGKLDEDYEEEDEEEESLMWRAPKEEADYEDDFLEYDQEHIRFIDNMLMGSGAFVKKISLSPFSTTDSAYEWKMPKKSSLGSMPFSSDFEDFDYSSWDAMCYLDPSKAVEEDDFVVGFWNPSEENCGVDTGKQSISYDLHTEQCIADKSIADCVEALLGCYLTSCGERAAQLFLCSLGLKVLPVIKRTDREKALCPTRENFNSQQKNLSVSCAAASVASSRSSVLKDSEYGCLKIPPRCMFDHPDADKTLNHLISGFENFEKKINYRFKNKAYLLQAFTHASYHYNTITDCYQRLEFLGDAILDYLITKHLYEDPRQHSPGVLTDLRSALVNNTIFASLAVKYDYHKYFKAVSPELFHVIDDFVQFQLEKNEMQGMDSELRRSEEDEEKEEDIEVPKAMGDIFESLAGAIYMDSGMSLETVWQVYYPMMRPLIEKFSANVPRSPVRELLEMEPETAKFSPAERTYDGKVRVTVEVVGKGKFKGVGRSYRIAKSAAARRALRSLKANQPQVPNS
Numbers without * were called inactive.

SMILES | Dicer inh
O=c1nc(-c2ccccc2)c2ccccc2[nH]1 | 6.6
CC1CC(C)CN(c2ccc(N)cc2C(=O)O)C1 (stereo unspecified) | -1.6
O=C(O)Cc1csc(Nc2ccccc2)n1 | 2.3
O=C1C2ON(c3ccccc3)C(c3ccco3)C2C(=O)N1c1ccc(Br)cc1 (stereo unspecified) | 0.66
O=S(=O)(NCCc1ccccn1)c1ccc2c(c1)OCCCO2 | 0.54
NC(=O)CSc1nnc2ccccn12 | 0.34
CCCCC(=O)Nc1sc2c(c1C(N)=O)CCCC2 | -0.97
CSc1nc2c(Cl)cccc2c2c1c(=O)[nH]n2C | 3.6*
Nc1nc2c(c(=O)[nH]1)C(c1ccc(OCc3cccc(Cl)c3)cc1)CC(=O)N2 (stereo unspecified) | 0.38
COc1cc(C2c3c(oc4ccccc4c3=O)C(=O)N2c2ccc(C)cn2)ccc1O (stereo unspecified) | 4.3*
COc1ccc(-c2ncnn2-c2ccc(Cl)cc2)cc1 | 2.2
CC1=C(C(=O)Nc2ccccn2)C(c2ccc(Br)cc2)C2=C(CC(C)(C)CC2=O)N1 (stereo unspecified) | 4.1*
O=[N+]([O-])c1ccc(Oc2c(Cl)cccc2Cl)nc1 | -0.86
O=C(Nc1cccc2cccnc12)c1ccco1 | -2.8
CCCCC(Nc1ncnc2ccc(Br)cc12)C(=O)O (stereo unspecified) | 3.9*
CC(C)c1cc(Br)c(NC(=O)NCc2ccc3c(c2)OCO3)c(Br)c1 | 2.2
COC(OC)c1ccc2c(N)c(C(=O)c3ccc(Cl)cc3)sc2n1 | -0.26
O=C(Nc1cc(F)c(Cl)cc1NC(=O)c1ccccc1Cl)c1ccccc1Cl | -0.95
Cc1ccc(C(=O)COC(=O)c2cc(Cl)ccc2O)cc1C | 4*
O=C1SC(Nc2cccc(Cl)c2)C(=O)N1c1ccccc1 (stereo unspecified) | 0.86
CN(C)C(=O)C12CCC(C)(C(=O)C1)C2(C)C (stereo unspecified) | 3.1*
CCC(=O)Oc1c(C)cc(O)c2ccccc12 | -1.2
COc1ccccc1C1CCN(C(=O)CSc2nnc(NC(=O)c3cccnc3Oc3ccccc3)s2)CC1 | 1.6
COc1ccc(C2/C(=C(\O)c3ccc(F)cc3)C(=O)C(=O)N2c2nnc(C)s2)cc1OC (stereo unspecified) | 1.7
CCOC(=O)c1ccc(-n2c(=S)[nH]c3ccccc32)cc1 | 0.48
SMILES | Dicer inh
Cc1cc2nc(C(F)(F)F)cc(C)n2n1 | -0.06
COc1ccc(Oc2coc3cc(OC(=O)c4ccco4)ccc3c2=O)cc1 | 0.95
O=C(O)CSCC(=O)Nc1ccc(C(F)(F)F)cn1 | -1.2
CCOC(=O)C1=C(C)NC2=C(C(=O)CC(c3ccccc3)C2)C1c1ccc(O)c(OCC)c1 (stereo unspecified) | 0.02
Cc1cc2n(n1)C(c1ccc(O)cc1O)Nc1ccccc1-2 (stereo unspecified) | 1.2
Cc1ccc(C)c(S(=O)(=O)Nc2ccc3oc4c(c3c2)C(=O)CCC4)c1 | -1.4
CC(C)(Cc1nc2ccccc2[nH]1)C(=O)O | -1.3
O=c1c(-c2ccccc2Cl)coc2c(CN3CCN(Cc4ccccc4)CC3)c(O)ccc12 | 0.92
CC(=O)c1sc2nc(C)cc(C)c2c1N | -1.6
COc1cc2c(cc1OC)C1=C(C#N)CN(c3ccc(C)c(C)c3)CN1CC2 | 4.5*
O=C(Nc1ccc(F)cc1F)N1CCN(Cc2ccccc2)CC1 | 3*
CC1NC(=S)N2C(C)NC(=S)N12 (stereo unspecified) | -1
CC(C)C(=O)Nc1nc(NC(=O)C(C)C)nc(-c2ccccc2C(F)(F)F)n1 | 3.2*
O=C(c1ccccc1)c1cc(Cl)ccc1NC(=S)Nc1ccc(F)cc1 | -0.55
COc1cccc(N2CC(=O)N(NC(=O)NC3CCCCC3)CC2=O)c1 | 2.8
Cn1ncc(Br)c1NC(=O)Nc1cccc2ccccc12 | -2.8
CCc1cc2c(=O)c(-c3nc4ccccc4[nH]3)coc2c(CN2CCC(C)CC2)c1O | 4.9*
c1ccc(-n2cnc3cc(NCc4ccco4)ccc32)cc1 | 4.7*
CC1(C)NC(=O)N(CC(O)CN(c2ccccc2)S(=O)(=O)c2ccccc2)C1=O (stereo unspecified) | 2.2
O=C(O)CCCC(=O)N1N=C(c2ccccc2)CC1c1ccccc1F (stereo unspecified) | -0.05
NC(=O)c1c(NC(=O)c2ccc(Cl)cc2)sc2c1CCCC2 | -1.1
O=C(Nc1ccncc1)c1cc([N+](=O)[O-])ccc1Sc1ccccn1 | -0.66
CN(C)C(=S)SCC(=O)c1ccc(Cl)cc1 | 4.9*
Cc1nc(N2CCN(c3ccccn3)CC2)nc2c1C(=O)CC(c1ccc(Cl)cc1)C2 (stereo unspecified) | -0.26
COc1ccc(N2C(=O)C3C4C=CC(CC4)C3C2=O)cc1 (stereo unspecified) | 1
SMILES | Dicer inh
Cc1nc(N2C(=O)c3oc4ccccc4c(=O)c3C2c2cccs2)sc1C (stereo unspecified) | -0.08
Cc1cc(C)c2c(c1)-c1cc(C)nn1C(c1ccc(O)cc1O)N2 (stereo unspecified) | 1.4
O=C(CSc1nnc(-c2ccccc2)c(-c2ccccc2)n1)N1CCc2ccccc21 | -0.32
CC(=O)n1cc(-c2nsc(Nc3ccccc3)n2)c(C)n1 | 0.65
CC1Oc2ccc(C(=O)c3ccccc3C(=O)O)cc2N(C)C1=O (stereo unspecified) | -0.7
S=c1nc2sc3c(c2c(Nc2ccccc2)[nH]1)CCCC3 | -0.93
CC(C)C(=O)n1c2ccc(F)cc2c2nc3ccccc3nc21 | 1.1
CC(C)Cc1nnc(NC(=O)C2c3ccccc3Oc3ccccc32)s1 | 0.72
CCOc1ccc(-c2nc3cc(N)ccc3o2)cc1 | 1.5
Cc1ccc(-c2cc(-c3ccccc3)c(C#N)c(N)n2)cc1 | -0.15
N#Cc1ccc(CSc2ccccc2NC2OC(=O)c3ccccc32)cc1 (stereo unspecified) | 3.2
Fc1ccc(C2Nc3cccc4cccc(c34)N2)cc1 | -0.77
O=C1NC(c2ccccc2Cl)Nc2sc3c(c21)CCN(Cc1ccccc1)C3 (stereo unspecified) | 1.9
CC1=C(C(=O)OCC(C)C)C(c2ccccc2)C2=C(CC(c3ccccc3)CC2=O)N1 (stereo unspecified) | 3.6*
O=C1CCCC2=C1C(c1ccc3c(c1)OCO3)n1nc(-c3cccc(Cl)c3)nc1N2 (stereo unspecified) | 4.1*
CCC(=O)Oc1ccc2oc(C)c(C(=O)OCCOC)c2c1 | 1.6
CC(=O)/C(=C\Nc1ncccn1)S(=O)(=O)c1ccc(Cl)cc1 | -1.7
CC1C/C(=N\Nc2ccc(Br)cc2)c2cc(Cl)ccc2S1 (stereo unspecified) | 3.2*
CCOC(=O)c1cn(-c2ccc(N3CCC(C)CC3)nn2)nc1N | 0.15
O=C1CC(c2ccccc2)Cc2nc(NCc3ccco3)ncc21 (stereo unspecified) | 3.9*
COc1ccc(NC(=O)c2cnn3c2NC(c2cccs2)CC3C(F)(F)F)cc1OC (stereo unspecified) | 1.4
CCOc1cccc(C(Nc2ccccn2)c2ccc3ccc(C)nc3c2O)c1O (stereo unspecified) | 0.08

Bioassay records deposited in PubChem by Center for Chemical Genomics, University of Michigan.
